# According to PubChem BioAssay (NCATS):
# Results filed as inconclusive are left out. Unmarked numbers belong to inactive results. Activity calls are given as the source filed them. The call rests on the fitted dose curve; in most records, active means well fitted inhibition curve with a large enough effect; inconclusive means small, poorly fitted or top-dose-only effect; inactive means flat fitted curve, though single readings scatter.
# System: NIH3T3
# Assay: qHTS assay to identify novel small-molecules to repurpose for Merkel cell carcinoma treatment (AID 1296009); further: nearly all actives have a fitted effect of over 60% in size
# Conditions: MCC and control cell lines, CellTiter-Glo viability, 72 h; at 44.8 µM (top of the series) unless noted
# Outline: (§1)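 Cells exposed to NPC (8-point) and MIPE (11-point) compound dilutions for 72 hr at 37 degree celsius; viability read by CellTiter-Glo luminescence, normalized to no-cell and DMSO in-plate controls.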
# On the % scale 0 is the no-effect control and ±100 the full control effect.
row,SMILES,outcome
1,C[C@@H]1CCN(C(=O)[C@H](CCCN=C(N)N)NS(=O)(=O)c2cccc3c2NC[C@H](C)C3)[C@@H](C(=O)O)C1,inactive
2,CCCCC(CC)COC(=O)c1ccccc1O (stereo not drawn),inactive
3,NS(=O)(=O)c1cc2c(cc1C(F)(F)F)NC(Cc1ccccc1)NS2(=O)=O (stereo not drawn),inactive
4,COc1cc(C(=O)N2CCOCC2)cc(OC)c1OC,inactive
5,CCCCC/C(C=O)=C\c1ccccc1,inactive
6,CN1[C@@H]2CC[C@H]1CC(OC(=O)C(O)c1ccccc1)C2 (stereo partly drawn),inactive
7,O=C(Oc1ccccc1C(=O)O)c1ccccc1O,inactive
8,CC(COc1ccccc1)NC(C)C(O)c1ccc(O)cc1 (stereo not drawn),inactive
9,Cc1cc(O)cc2c1O[C@](C)(CCC[C@H](C)CCC[C@H](C)CCCC(C)C)CC2,inactive
10,CO/N=C(\C(=O)N[C@@H]1C(=O)N2C(C(=O)O)=C(CSc3nc(=O)c(O)nn3C)CS[C@H]12)c1csc(N)n1,inactive
11,COc1ccc2cc1Oc1cc3c(cc1OC)CC[N+](C)(C)[C@H]3Cc1ccc(cc1)Oc1c(OC)c(OC)cc3c1[C@@H](C2)[N+](C)(C)CC3,inactive
12,NC1CCN(c2cccc(Cl)n2)CC1,inactive
13,CC1CC(OC(=O)C(O)c2ccccc2)CC(C)(C)N1C (stereo not drawn),inactive
14,NC(CSCC(=O)O)C(=O)O (stereo not drawn),inactive

# System: UISO
# Assay: as above
# Conditions: MCC and control cell lines, CellTiter-Glo viability, 72 h; series mostly up to 46 µM; activity change, negative = cytotoxicity: at the top concentration
# Outline: as §1
row,SMILES,"activity change, negative = cytotoxicity"
1,Cc1ncc([N+](=O)[O-])n1CC(O)CCl (stereo not drawn),10.7%
2,C[C@@H]1CCN(C(=O)[C@H](CCCN=C(N)N)NS(=O)(=O)c2cccc3c2NC[C@H](C)C3)[C@@H](C(=O)O)C1,11.4%
3,C[C@H](NC(CCc1ccccc1)C(=O)O)C(=O)N1CCC[C@H]1C(=O)O (stereo partly drawn),13.8%
4,Oc1ccc(C(O)CNCCCCCCNCC(O)c2ccc(O)c(O)c2)cc1O (stereo not drawn),3.32%
5,CCCCC(CC)COC(=O)c1ccccc1O (stereo not drawn),27.4%
6,N[C@H](C(=O)O)c1ccc(O)cc1,20.4% [at 16.1 µM]
7,NC(=O)NC(=O)Cc1ccccc1,15.2%
8,C#CCN(C)Cc1ccccc1,18.5%
9,NS(=O)(=O)c1cc2c(cc1C(F)(F)F)NC(Cc1ccccc1)NS2(=O)=O (stereo not drawn),16.8%
10,O=C1N=C(O)CN1/N=C/c1ccc(-c2ccc([N+](=O)[O-])cc2)o1,-5.54%
11,CCCCCCCCCCCCCCCCCCOCC(O)CO (stereo not drawn),26.3%
12,NCCNCCNCCNCCN,44% [at 9.22 µM]
13,CN(C)CCCO[C@@H]1[C@H]2OC(C)(C)O[C@H]2O[C@@H]1C(O)CO (stereo partly drawn),2.33%
14,OC[C@H]1O[C@@H](O[C@@H]2[C@@H](CO)O[C@](O)(CO)[C@H]2O)[C@H](O)[C@@H](O)[C@H]1O,-4.77%
15,N[C@@H](CSSC[C@H](N)C(=O)O)C(=O)O,9.88% [at 0.597 µM]
16,CC1(C)CO[C@@H](CC(=O)O)CN1,9.96%
17,CC1=C(C/C=C(\C)CCC[C@H](C)CCC[C@H](C)CCCC(C)C)C(=O)c2ccccc2C1=O,-16.8%
18,COc1cc(C(=O)N2CCOCC2)cc(OC)c1OC,14.5%
19,CCCCC/C(C=O)=C\c1ccccc1,14.8%
20,CC(=O)Nc1ccc(/C=N/NC(N)=S)cc1,7.34%

row,SMILES,"activity change, negative = cytotoxicity"
1,O=C1OC(OC(=O)c2cccnc2Nc2cccc(C(F)(F)F)c2)c2ccccc21 (stereo not drawn),4.58%
2,O=C(O)CN1C(=O)c2cccc3cccc(c23)C1=O,25.9%
3,CN1[C@@H]2CC[C@H]1CC(OC(=O)C(O)c1ccccc1)C2 (stereo partly drawn),17.8%
4,O=C(Oc1ccccc1C(=O)O)c1ccccc1O,35.5%
5,CC(COc1ccccc1)NC(C)C(O)c1ccc(O)cc1 (stereo not drawn),44.3%
6,CCN(CC)CCOC(=O)C1(C2CCCCC2)CCCCC1,-13.6%
7,Cc1cc(O)cc2c1O[C@](C)(CCC[C@H](C)CCC[C@H](C)CCCC(C)C)CC2,-4.73%
8,O=S(=O)(O)c1cc(I)c(O)c2ncccc12,33.4%
9,Cc1ncc(COP(=O)(O)O)c(C=O)c1O,2.78%
10,CO/N=C(\C(=O)N[C@@H]1C(=O)N2C(C(=O)O)=C(CSc3nc(=O)c(O)nn3C)CS[C@H]12)c1csc(N)n1,32%
11,O=C(O)COc1nn(Cc2ccccc2)c2ccccc12,5.23%
12,CCCc1c(OCCCCc2nn[nH]n2)ccc(C(C)=O)c1O,12.5%
13,COc1ccc2cc1Oc1cc3c(cc1OC)CC[N+](C)(C)[C@H]3Cc1ccc(cc1)Oc1c(OC)c(OC)cc3c1[C@@H](C2)[N+](C)(C)CC3,27.4%
14,NC1CCN(c2cccc(Cl)n2)CC1,18.4%
15,Nc1cc(=O)[nH]c(N)n1,5.92%
16,CC(O)COc1ccccc1 (stereo not drawn),15.2%
17,CC1CC(OC(=O)C(O)c2ccccc2)CC(C)(C)N1C (stereo not drawn),16%
18,O=C1O[C@H](CO)[C@@H](O)[C@H](O)[C@H]1O,10.7%
19,NC(CSCC(=O)O)C(=O)O (stereo not drawn),8.9%
